# Compound activity from PubChem.
# VP16 counter: inhibits Gal4-VP16 luciferase reporter, ROR gamma counter-screen. Drosophila S2 Gal4-VP16 UAS-luciferase, luminescence, 20 h. Potency, µM (series often up to 53.6 µM), for inactives: top-dose activity, negative = inhibition, usual class: inhibitors. 310,000 compounds, 3.5% hits;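 further: Gal4-VP16 expression switched on by copper sulfate through the metallothionein promoter; potency means the concentration at half of the fitted maximal effect; nearly all actives have a fitted effect of over 50% in size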
# Coupling enz: counter-screen for Giardia aldolase inhibitors: coupling enzyme system. coupling enzyme system counterscreen, AmpLite Red fluorescence. activity change, negative = inhibition, % at 58.2 µM, hits read low. 290,000 compounds, 0.67% hits. AID 2472; in the data active means activity change below about -30%
#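 Activity here indicates interference with the coupling reaction, not aldolase inhibition. Compounds at 57.5 uM final met coupling enzymes for 10 min at RT; substrate and AmpLite Red detection followed, with a 525/598 nm fluorescence read after 20 min.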
# ELG1 DNA repair: ELG1-dependent DNA repair inhibition. Potency, µM (top dose mostly 46.1 µM), for the others: top-dose activity change, negative = inhibition, actives largely listed as inhibitors. HEK293T ELG1-luciferase reporter, luminescence, 16 h; DNA damage induced by 5-fluorouridine. 330,000 compounds, 2.3% hits. AID 504467; further: potency means the concentration at half of the fitted maximal effect; nearly all actives have a fitted effect of over 55% in size
#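 Step one: seed 2,000 cells per well. Step two: pin-transfer compound or DMSO alongside 5-fluorouridine. Step three: incubate 16 hr, 37 °C, 5% CO2. Step four: add ONE-Glo, wait 30 min, read luminescence.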
# RORgamma inh: blocks mouse ROR gamma transcriptional activity; P51450; Drosophila S2 Gal4-RORgamma UAS-luciferase reporter, 20 h; Potency, µM (titrated, usually from 53.6 µM), for inactives: at the highest dose activity change, negative = inhibition, hits mostly inhibitors; 310,000 compounds, 5.4% hits; AID 2551; further: potency means the concentration at half of the fitted maximal effect; nearly all actives have a fitted effect of over 60% in size
# Target sequence (P51450 whole entry, looked up, the tested form may be a part): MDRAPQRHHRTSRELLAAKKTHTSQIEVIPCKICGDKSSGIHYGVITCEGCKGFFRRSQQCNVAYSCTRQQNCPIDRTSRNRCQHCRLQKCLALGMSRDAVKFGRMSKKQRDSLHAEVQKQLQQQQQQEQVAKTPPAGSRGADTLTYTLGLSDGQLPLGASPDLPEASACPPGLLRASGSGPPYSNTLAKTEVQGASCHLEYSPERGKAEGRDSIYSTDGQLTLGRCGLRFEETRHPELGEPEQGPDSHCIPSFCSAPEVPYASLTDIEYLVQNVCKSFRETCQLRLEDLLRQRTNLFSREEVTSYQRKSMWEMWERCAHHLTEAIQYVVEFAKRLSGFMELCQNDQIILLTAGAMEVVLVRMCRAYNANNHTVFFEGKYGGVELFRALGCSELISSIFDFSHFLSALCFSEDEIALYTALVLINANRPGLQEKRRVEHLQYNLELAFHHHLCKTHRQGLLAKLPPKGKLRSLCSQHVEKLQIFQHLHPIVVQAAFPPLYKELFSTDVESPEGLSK
#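 ROR gamma transcriptional activity was tracked as Gal4-UAS luciferase output in stably transfected Drosophila Schneider cells, with compound added 1 hr before 700 uM copper sulfate induction and a 20 hr ambient-temperature incubation.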
# TSHR antag: antagonists of human thyroid stimulating hormone receptor | activity change, negative = inhibition, % at 11.5 µM | 330,000 compounds, 0.2% hits | P16473 | TSHR-expressing cells, TSH-stimulated cAMP HTRF, 2 h; active compounds read low | AID 504810;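 active means activity change below a set negative limit, meaning inhibition stronger than a set level, cut at about -70% in these data; inconclusive means activity change between two set negative limits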
#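 TSHR-expressing cells, 200/well, pre-treated with compound, then stimulated with EC80 TSH (4nM final) for 2 hours at 37 deg C. cAMP measured by competitive HTRF: anti-cAMP cryptate antibody in lysis buffer plus cAMP-d2, read after 30 minutes at room temperature.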
# * = called active by the depositor; u = inconclusive; x = not tested or not shown; [ ] = another dose, or the depositor's remark. Only some compounds are listed: those with a hit (about 8% of all), similar ones and a draw of the others. Unless noted, the call rests on the fitted dose curve; in most records, active means well fitted curve in the direction sought with a large enough effect; inconclusive means small, poorly fitted or top-dose-only effect, or another doubt; inactive means no such curve, though single readings can be large; an effect the other way counts as inactive or inconclusive. On the % scale 0 is the no-effect control and ±100 the full control effect.
SMILES,VP16 counter,Coupling enz,ELG1 DNA repair,RORgamma inh,TSHR antag
CC(=O)c1cccc(NC(=S)NC(=O)c2ccccc2C)c1,-12%,4,1%,-1%,14
O=C(O)c1c(Cl)c(Cl)c(Cl)c(Cl)c1-c1c2cc(I)c(=O)c(I)c-2oc2c(I)c(O)c(I)cc12,u,3,x,14µM*,x
COC(=O)CC1C(C)(C)C(OC(C)=O)C2CC3C4CC(=O)OC(c5ccoc5)[C@]4(C)CCC3[C@@]1(C)C2=O (stereo not given in full),-4%,1,x,33%,x
COc1ccc(/C=N/Nc2nc(C)c([N+](=O)[O-])c(N(C)c3ccccc3)n2)cc1OC,-17%,2,18%,-37%,-10
Nc1ncnc2nc(SCc3ccc(Cl)cc3Cl)[nH]c12,u,5,u,-1%,-11
CCC1(c2ccc(O)cc2)NC(=O)NC1=O (stereo not given),-6%,0,x,1%,x
CC(C)c1ccc(/C=N/NC(=O)c2nnn(-c3nonc3N)c2CN(C)C2CCCCC2)cc1,5%,1,u,-6%,0
COc1ccc(O)c(C(=O)c2coc(=N)c(C(=O)Nc3ccc(SC(F)F)cc3)c2)c1,u,0,16µM*,-19%,-19
CCCOc1ccc(-c2c(C(=O)N/N=C/c3ccncc3)nnn2-c2nonc2N)cc1,-11%,-4,19%,-6%,-6
Cc1ccc(S(=O)(=O)N2[C@@H](c3cccc(Cl)c3)C(C(=O)O)=CC[C@H]2c2cccs2)cc1,x,x,13%,x,2
C(=N\Nc1nc2ccccc2[nH]1)/C1CCCCC1,u,-2,5%,11µM*,-3
CCN(CC)S(=O)(=O)c1cccc(C(=O)Nc2cc(C)nn2-c2ccccc2)c1,-1%,1,23µM*,18%,-18
CC(=O)NC(c1cccc([N+](=O)[O-])c1)c1ccc2cccnc2c1O (stereo not given),2µM*,1,u,1.4µM*,47
Cc1cc(NC(=O)CSCC(=O)Nc2cccc(S(=O)(=O)N3CCCCCC3)c2)no1,x,x,1%,x,-8
CCOC(=O)c1cc(-c2ccccc2)nc2c1c(C)nn2-c1ccccn1,11µM*,0,u,4µM*,1
COc1ccc(C(=O)CC(=O)C(=O)Nc2ccc(OC)c(Cl)c2)cc1,9%,1,-2%,-7%,15
CCCC(=O)NC(C)c1nc2ccccc2n1C (stereo not given),4%,-2,11%,4%,14
CCNC(=S)N/N=C(\C)c1cccc(OC)c1,-25%,1,12%,2.5µM*,-8
Cc1ccc(C)c(S(=O)(=O)N2CCCC2CNC(=O)C(=O)NCc2ccccc2C)c1 (stereo not given),x,x,15µM*,x,3
CCN1C(=O)C(CC(=O)Nc2ccccc2Cl)N(NC(=O)c2cccc(F)c2)C1=S (stereo not given),u,x,-9%,11µM*,30
COc1ccc(-c2nc(CSCC(=O)N3CCN(c4cccc(C)c4)C(C)C3)c(C)o2)cc1OC (stereo not given),u,-9,15µM*,6%,13
Cc1ccc(C(=O)C(C)Oc2ccc3ccc(=O)oc3c2)cc1 (stereo not given),16%,x,11%,25%,5
COc1cc(-c2cc(C(=O)Nc3nc4ccccc4s3)c3ccccc3n2)cc(OC)c1OC,3%,6,5.2µM*,-11%,-6
CCCCn1c(Cc2ccccc2)n[nH]c1=S,-24%[0.365 µM],2,0%,u,3
COCCCNC(=O)C(C#N)c1nc2ccccc2nc1N1CCCC1 (stereo not given),-19%,-2,21µM*,2%,15
SMILES,VP16 counter,Coupling enz,ELG1 DNA repair,RORgamma inh,TSHR antag
COC(=O)C1=C(O)/C(=C\c2cc(C)n(-c3ccccc3F)c2C)N=C1C,-13%,4,-3%,0%,-3
Cc1occc1C(=O)N/N=C/c1ccc(-c2ccccc2)cc1,u,-6,u,13µM*,-20
CSc1nnc(C(C)(C)C)c(=O)n1/N=C/c1c(O)ccc2ccccc12,u,-10,8%,10µM*,-49
O=C(NNc1cc(N2CCOCC2)nc(N2CCOCC2)n1)c1ccc(Cl)c(Cl)c1,u,-17,-3%,14µM*,8
O=C(COC(=O)c1ccc(O)cc1O)Nc1ncc(Cl)cc1Cl,x,x,-1%,x,1
CC(C)c1nnc(NC(=O)c2nc(S(=O)(=O)Cc3ccccc3F)ncc2Cl)s1,3.5µM*,x,u,7.9µM*,u
Cc1cccc(NC(=S)NNC(=O)c2ccco2)c1,-8%,1,u,-21%,3
COc1ccc(OC)c(NC(=O)c2c(NC(=O)CNCc3ccco3)sc3c2CCC3)c1,2.2µM*,-2,-23%,u,-1
O=C(Nc1ccc(O)c(-c2nc3ccccc3o2)c1)C1(c2ccc(Br)cc2)CCCC1,5.6µM*,0,9%,6.3µM*,13
O=C(NNC(=O)c1cnccn1)c1ccc(Cl)cc1,16µM*,0,u,8.9µM*,11
CCOC(=O)CCCNC(=O)N1CCc2nc(COc3ccccc3)c3c(c2C1)CO[C@@H](C)C3,x,0,x,x,x
O=C(N/N=C/c1ccc[nH]1)c1ccncc1,u,0,17%,20µM*,11
CCC(Sc1nnc(C)s1)C(=O)Nc1nccs1 (stereo not given),-12%,-3,u,-19%,-3
O=S1(=O)N(Cc2ccccc2F)CCCN1Cc1c(F)cccc1Cl,-1%,3,12%,-4%,11
CCC(c1nnc(SCC(=O)Nc2ccc(C(=O)N(C)C)cc2)n1Cc1ccccc1)N(C)C (stereo not given),2%,x,0%,3%,-1
Nc1nc(=S)[nH]c2c1C1(CCCCC1)Cc1ccccc1-2,4µM*,0,15%,2.2µM*,2
Cc1cc(C)cc(OCC(=O)Nc2ccc(-n3cnnn3)cc2)c1,x,x,17%,x,-1
COC(=O)c1ccc(C(=O)NC2CCCc3c2cnn3-c2cc(F)cc(F)c2)nc1 (stereo not given),-16%,-3,21µM*,16%,-4
COc1ccc(-c2cc(-c3nnc(COC(=O)C4CC4)o3)c3ccccc3n2)cc1OC,-16%,-1,7.3µM*,1%,-15
C/C(=N\NC(=O)c1ccccc1)c1ccc(N2CCOCC2)cc1,4%,-2,u,-1%,-4
COC(=O)c1ccc(CNC(=O)c2ccc(OC)c(S(=O)(=O)NC3CCCC3)c2)cc1,x,x,-25%,x,-14
COc1ccc(N=CC2=C(O)c3ccccc3C2=O)c(OC)c1,4µM*,0,u,4µM*,1
COC(=O)C1=C(C)OC(N)=C(C#N)C1c1cc2cccc(C)c2nc1Cl (stereo not given),10%,-2,17%,-1%,-4
CCN(CC)C(=O)CSc1nc2ccccc2c(=O)n1CC,2%,2,-3%,u,-9
O=C(Nc1nc(-c2ccccn2)cs1)c1ccco1,0%,-9,u,7.1µM*,-2
Cn1c(O)c(/C=N/NC(=O)c2cc3ccccc3cc2O)c2ccccc21,u,0,u,7.9µM*,-37
Cc1cc(C(=O)Nc2ccc(N3CCOCC3)c(Cl)c2)c(C)o1,-24%,-12,u,3.2µM*,-6
O=C(/C=C/c1ccc(S(=O)(=O)N2CCOCC2)cc1)NC(=S)Nc1ccc(Cl)cc1Cl,12%,0,6%,11µM*,2
